Here are results for 17 compounds from PubChem BioAssay (NCI).

Compounds without any hit were thinned out: in the full panel of roughly 83,000, 20% have a hit.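 Single-concentration screen, 48 h exposure, 96-well plates. Endpoint: percent growth. Below 10 = active.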 A number with no mark means an inactive call. The source made the active and inactive calls.

Test systems include SR leukemia; OVCAR-8 ovarian; OVCAR-5 ovarian; SK-OV-3 ovarian; IGROV1 ovarian; OVCAR-3 ovarian; HS 578T breast; NCI/ADR-RES ovarian; OVCAR-4 ovarian; RPMI-8226 leukemia.
Holding throughout (assay): NCI-60 one-dose screen, 48 h (100 = growth as untreated, 0 = no growth, -100 = all killed)
Holding throughout (conditions): 10 µM unless noted

Regarding `COc1cccc(N=CNc2cccc(OC)c2)c1`, the growth with SR leukemia is 93.6%; in the experiment with OVCAR-8 ovarian it was 104%; in the experiment with OVCAR-5 ovarian it was 103%; with SK-OV-3 ovarian, 103%; in the experiment with IGROV1 ovarian, 96.7%; with OVCAR-3 ovarian, 102%. Further, the figures for the growth with HS 578T breast and in the experiment on NCI/ADR-RES ovarian were 105% and 91.4%, respectively.
As to `COC1CC(OC(=O)c2ccc([N+](=O)[O-])cc2)C(COC(=O)c2ccc([N+](=O)[O-])cc2)O1` (stereo not given), the growth in the experiment with SR leukemia is 85.9%; with OVCAR-8 ovarian it was 91.2%; in the experiment with OVCAR-5 ovarian, 99.7%; in the experiment with OVCAR-4 ovarian, 97%; in the experiment with SK-OV-3 ovarian it was 107%; in the experiment with IGROV1 ovarian, 126%. For the same compound, the growth is 109% in the experiment on HS 578T breast and 108% with NCI/ADR-RES ovarian.
With `COC(c1ccc2c(c1)OCO2)C(C)Br` (stereo not given), the growth was 88.6% in the experiment with SR leukemia; 101% in the experiment on OVCAR-8 ovarian; 101% in the experiment with OVCAR-5 ovarian; 100% in the experiment with OVCAR-4 ovarian; 83.1% with SK-OV-3 ovarian; 91.4% in the experiment on IGROV1 ovarian. Further, the growth in the experiment with OVCAR-3 ovarian is 110%; in the experiment with HS 578T breast, 91.2%; with NCI/ADR-RES ovarian, 106%.
For `COc1ccc(-c2csc(NC(=O)Nc3nc(-c4ccc(OC)cc4)cs3)n2)cc1`, the growth was 60.2% with SR leukemia; 70.3% with OVCAR-8 ovarian; 79% in the experiment with OVCAR-4 ovarian; 116% in the experiment on SK-OV-3 ovarian; 92.4% in the experiment on IGROV1 ovarian; 81.9% in the experiment on OVCAR-3 ovarian. Further, the results for the growth in the experiment on HS 578T breast and with NCI/ADR-RES ovarian were 105% and 79.2%, respectively.
On to `COc1ccc(NNS(=O)(=O)O)cc1`, for which the growth in the experiment with SR leukemia is 93.2%; in the experiment on OVCAR-8 ovarian it was 98.4%; in the experiment on OVCAR-5 ovarian, 93.3%; in the experiment on SK-OV-3 ovarian, 102%; with OVCAR-3 ovarian, 114%; in the experiment with HS 578T breast, 92.2%. In the experiment on NCI/ADR-RES ovarian, the growth was 92.4%.
Turning to `O=C(Nc1ccc([N+](=O)[O-])cc1)C(=O)Nc1ccc([N+](=O)[O-])cc1`, the growth was 101% with SR leukemia; 86.4% in the experiment on OVCAR-8 ovarian; 102% with OVCAR-5 ovarian; 121% in the experiment with OVCAR-4 ovarian; 93.5% in the experiment on SK-OV-3 ovarian; 105% in the experiment on IGROV1 ovarian. The growth in the experiment with HS 578T breast was 95%; in the experiment on NCI/ADR-RES ovarian, 105%.
In the case of `CCOc1ccncc1[N+](=O)[O-]`, the growth is 102% in the experiment with SR leukemia; 97.5% in the experiment on OVCAR-8 ovarian; 116% with OVCAR-4 ovarian; 110% in the experiment with SK-OV-3 ovarian; 118% in the experiment on IGROV1 ovarian; 106% in the experiment on OVCAR-3 ovarian. Also, the growth in the experiment on HS 578T breast was 112%.
Turning to `CCNCC(C)(C)O`, the growth in the experiment on RPMI-8226 leukemia is 107%; in the experiment on OVCAR-8 ovarian, 106%; with OVCAR-5 ovarian it was 100%; with OVCAR-4 ovarian, 98.7%; with SK-OV-3 ovarian it was 110%; in the experiment on IGROV1 ovarian, 112%. Moreover, the figures for the growth in the experiment on OVCAR-3 ovarian, in the experiment with HS 578T breast and in the experiment on NCI/ADR-RES ovarian were 117%, 113% and 102%, respectively.
As to `COC(=O)Cc1cc(COC(C)=O)ccc1C`, the growth was 75.4% in the experiment on SR leukemia; 108% with OVCAR-8 ovarian; 103% in the experiment with OVCAR-5 ovarian; 114% with OVCAR-4 ovarian; 125% in the experiment on SK-OV-3 ovarian; 107% in the experiment with IGROV1 ovarian. Further, the growth with OVCAR-3 ovarian is 109%; in the experiment with HS 578T breast, 112%; in the experiment with NCI/ADR-RES ovarian, 107%.
For the compound `Clc1ncnc2nc[nH]c12`, the growth was 102% with SR leukemia; 102% with OVCAR-8 ovarian; 101% with OVCAR-5 ovarian; 103% in the experiment with OVCAR-4 ovarian; 98.1% in the experiment on OVCAR-3 ovarian; 98% in the experiment on HS 578T breast. In the experiment on NCI/ADR-RES ovarian, the growth was 103%.
Consider `CC(=O)Nc1ccc(/C=C2\SC(=S)N(/C=C(\C(C)=O)C(N)=O)C2=O)cc1`, for which the growth was 83.9% in the experiment on RPMI-8226 leukemia; 92.8% in the experiment with OVCAR-8 ovarian; 98.7% in the experiment on OVCAR-5 ovarian; 99.4% with OVCAR-4 ovarian; 86.9% in the experiment on SK-OV-3 ovarian; 105% with IGROV1 ovarian. In addition, the growth in the experiment on OVCAR-3 ovarian is 105%; with HS 578T breast it was 95.7%; with NCI/ADR-RES ovarian, 100%.
With `COc1cc(C(=O)N2CCN(c3ccccc3)CC2)c2ccccc2n1`, the growth with RPMI-8226 leukemia is 35.1%; in the experiment with OVCAR-8 ovarian, 14.3%; with OVCAR-5 ovarian, 39.4%; with OVCAR-4 ovarian, 57.5%; in the experiment on SK-OV-3 ovarian it was 5.77% (active); in the experiment on IGROV1 ovarian it was 17.4%. In addition, the growth in the experiment on OVCAR-3 ovarian was -33.5% (active); in the experiment with HS 578T breast it was 27%; with NCI/ADR-RES ovarian it was -43.6% (active).
For the compound `CCOC(=O)CO`, the growth with SR leukemia is 95%; in the experiment with OVCAR-8 ovarian it was 109%; in the experiment on OVCAR-5 ovarian, 105%; in the experiment with OVCAR-4 ovarian, 111%; in the experiment with SK-OV-3 ovarian it was 109%; with IGROV1 ovarian, 105%. Besides, the growth in the experiment with OVCAR-3 ovarian is 125%; with HS 578T breast it was 109%; in the experiment on NCI/ADR-RES ovarian, 109%.
Take `CC1(c2ccccc2)CO1` (stereo not given): the growth in the experiment with SR leukemia was 104%; in the experiment with OVCAR-8 ovarian, 102%; in the experiment on OVCAR-5 ovarian, 97.5%; in the experiment on SK-OV-3 ovarian it was 107%; in the experiment with IGROV1 ovarian it was 100%; in the experiment with HS 578T breast, 97.4%. Moreover, in the experiment on NCI/ADR-RES ovarian, the growth is 113%.
As for `CC1(C)C2CCC1(C)C1(C2)OCCS1` (stereo not given), the growth with RPMI-8226 leukemia is 113%; in the experiment with OVCAR-8 ovarian, 101%; in the experiment with OVCAR-5 ovarian it was 93.3%; in the experiment with OVCAR-4 ovarian, 101%; in the experiment with SK-OV-3 ovarian, 106%; with IGROV1 ovarian, 104%. The growth with OVCAR-3 ovarian is 109%; in the experiment with HS 578T breast, 102%; with NCI/ADR-RES ovarian it was 92.4%.
In the case of `Nc1ccccc1SC1CC(=O)N(c2ccc(Cl)c(Cl)c2)C1=O` (stereo not given), the growth in the experiment on SR leukemia was 91.1%; in the experiment with OVCAR-8 ovarian, 79.4%; in the experiment on OVCAR-5 ovarian, 104%; in the experiment with OVCAR-4 ovarian, 92.1%; with SK-OV-3 ovarian it was 90.5%; in the experiment with IGROV1 ovarian, 105%. The growth with HS 578T breast is 117%; in the experiment on NCI/ADR-RES ovarian, 95.7%.
`CN(C)c1ccc2c(N(C)C)cc(N(C)C)nc2c1`: the growth with RPMI-8226 leukemia was 69.8%; with OVCAR-8 ovarian, 78.3%; in the experiment with OVCAR-5 ovarian, 102%; with OVCAR-4 ovarian, 72.1%; with SK-OV-3 ovarian, 87.5%; in the experiment with IGROV1 ovarian, 103%. In addition, the growth in the experiment on OVCAR-3 ovarian was 93.6%; with HS 578T breast, 100%; with NCI/ADR-RES ovarian, 77%.
